# Measurements from publication PMC5349851, “Combinatorial bZIP dimers display complex DNA-binding specificity landscapes”.
# Assays:
# Test in all cases: SELEX-seq (CSI, HT-SELEX, round 3); SELEX-seq: 1x PBS (10 mM phosphate, 137 mM NaCl, 2.7 mM KCl) pH 7.6, 2.5 mM DTT, 50 ng/ul poly dI-dC, 0.1% BSA, 50 nM biotinylated bZIP (1:3 with partner for heterodimers), 100 nM library, room temperature, 1 h, 3 rounds; high values mean tight binding
# Conditions in all cases: protein: recombinant;recombinant; copies: 1;1; dsDNA, one strand shown
# [1] = biological target: FOS;CEBPG (Homo sapiens;Homo sapiens, UniProt P01100;P53567 128-201;52-130, |)
# Sequence of FOS;CEBPG (P01100 other isoform, or with tags, fused parts or gaps |): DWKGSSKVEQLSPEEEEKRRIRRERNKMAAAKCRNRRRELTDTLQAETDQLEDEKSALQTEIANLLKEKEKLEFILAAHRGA
# [2] = biological target: T1, CEBPG;CEBPG (Homo sapiens;Homo sapiens, UniProt P53567;P53567 52-130;52-130, |)
# T1 sequence 1: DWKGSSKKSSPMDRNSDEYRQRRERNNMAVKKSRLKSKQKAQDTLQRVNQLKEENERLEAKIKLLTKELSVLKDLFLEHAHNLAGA
# T1 sequence 2: T1 sequence 1
# [3] = biological target: CEBPA;CEBPA (Homo sapiens;Homo sapiens, UniProt P49715;P49715 273-345;273-345, |)
# Sequence of CEBPA;CEBPA (P49715 other isoform, or with tags, fused parts or gaps |, chain 1 of 2): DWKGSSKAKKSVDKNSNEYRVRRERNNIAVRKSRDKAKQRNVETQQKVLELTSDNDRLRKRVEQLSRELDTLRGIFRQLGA
# Sequence of CEBPA;CEBPA (P49715 other isoform, or with tags, fused parts or gaps |, chain 2 of 2): as the sequence (P49715 other isoform, or with tags, fused parts or gaps |, chain 1 of 2) above
# [4] = biological target: JUN;ATF3 (Homo sapiens;Homo sapiens, UniProt P05412;P18847 243-316;77-150, |)
# Sequence of JUN;ATF3 (P05412 other isoform, or with tags, fused parts or gaps |): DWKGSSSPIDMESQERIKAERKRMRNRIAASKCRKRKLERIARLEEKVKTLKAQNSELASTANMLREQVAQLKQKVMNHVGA
# [5] = biological target: JUN;JUN (Homo sapiens;Homo sapiens, UniProt P05412;P05412 243-316;243-316, |)
# Sequence of JUN;JUN (P05412 other isoform, or with tags, fused parts or gaps |, chain 1 of 2): as the sequence (P05412 other isoform, or with tags, fused parts or gaps |) above
# Sequence of JUN;JUN (P05412 other isoform, or with tags, fused parts or gaps |, chain 2 of 2): as the sequence (P05412 other isoform, or with tags, fused parts or gaps |) above
# [6] = biological target: ATF4;CEBPG (Homo sapiens;Homo sapiens, UniProt P18848;P53567 269-346;52-130, |)
# Sequence of ATF4;CEBPG (P18848 other isoform, or with tags, fused parts or gaps |): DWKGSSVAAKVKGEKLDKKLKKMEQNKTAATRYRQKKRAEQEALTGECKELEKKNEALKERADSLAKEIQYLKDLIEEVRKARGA
# [7] = biological target: ATF4;CEBPA (Homo sapiens;Homo sapiens, UniProt P18848;P49715 269-346;273-345, |)
# Sequence of ATF4;CEBPA (P18848 other isoform, or with tags, fused parts or gaps |, chain 1 of 2): as the sequence (P18848 other isoform, or with tags, fused parts or gaps |) above
# Sequence of ATF4;CEBPA (P49715 other isoform, or with tags, fused parts or gaps |, chain 2 of 2): as the sequence (P49715 other isoform, or with tags, fused parts or gaps |, chain 1 of 2) above
# [8] = biological target: ATF4;ATF4 (Homo sapiens;Homo sapiens, UniProt P18848;P18848 269-346;269-346, |)
# Sequence of ATF4;ATF4 (P18848 other isoform, or with tags, fused parts or gaps |, chain 1 of 2): as the sequence (P18848 other isoform, or with tags, fused parts or gaps |) above
# Sequence of ATF4;ATF4 (P18848 other isoform, or with tags, fused parts or gaps |, chain 2 of 2): as the sequence (P18848 other isoform, or with tags, fused parts or gaps |) above
# [9] = biological target: T2, BATF3;ATF3 (Homo sapiens;Homo sapiens, UniProt Q9NR55;P18847 26-99;77-150, |)
# T2 sequence 1: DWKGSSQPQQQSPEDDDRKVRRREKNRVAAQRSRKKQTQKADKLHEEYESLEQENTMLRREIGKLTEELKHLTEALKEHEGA
# T2 sequence 2: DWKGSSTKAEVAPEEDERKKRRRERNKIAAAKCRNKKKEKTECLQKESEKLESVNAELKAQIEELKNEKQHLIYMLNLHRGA
# [10] = biological target: BATF3;ATF4 (Homo sapiens;Homo sapiens, UniProt Q9NR55;P18848 26-99;269-346, |)
# Sequence of BATF3;ATF4 (P18848 other isoform, or with tags, fused parts or gaps |, chain 2 of 2, one chain of several): as the sequence (P18848 other isoform, or with tags, fused parts or gaps |) above
# [11] = biological target: T3, BATF3;BATF3 (Homo sapiens;Homo sapiens, UniProt Q9NR55;Q9NR55 26-99;26-99, |)
# T3 sequence 1: T2 sequence 1
# T3 sequence 2: T2 sequence 1
# [12] = biological target: T4, ATF2;ATF2 (Homo sapiens;Homo sapiens, UniProt P15336;P15336 343-417;343-417, |)
# T4 sequence 1: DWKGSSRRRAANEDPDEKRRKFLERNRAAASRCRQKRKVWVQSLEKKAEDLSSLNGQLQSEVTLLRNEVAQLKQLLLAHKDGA
# T4 sequence 2: T4 sequence 1
# [13] = biological target: T5, XBP1;XBP1 (Homo sapiens;Homo sapiens, UniProt P17861;P17861 61-138;61-138, |)
# T5 sequence 1: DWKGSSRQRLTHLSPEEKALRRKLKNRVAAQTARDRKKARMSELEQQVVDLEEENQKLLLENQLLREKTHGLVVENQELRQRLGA
# T5 sequence 2: T5 sequence 1
# [14] = biological target: T6, DBP;DBP (Homo sapiens;Homo sapiens, UniProt Q10586;Q10586 246-324;246-324, |)
# T6 sequence 1: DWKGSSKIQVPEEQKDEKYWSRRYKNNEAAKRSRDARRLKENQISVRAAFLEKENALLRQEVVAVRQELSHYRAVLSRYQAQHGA
# T6 sequence 2: T6 sequence 1
# [15] = biological target: T7, JUNB;ATF3 (Homo sapiens;Homo sapiens, UniProt P17275;P18847 259-332;77-150, |)
# T7 sequence 1: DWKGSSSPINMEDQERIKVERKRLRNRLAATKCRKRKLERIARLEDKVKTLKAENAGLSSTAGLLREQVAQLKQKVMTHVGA
# T7 sequence 2: T2 sequence 2
# [16] = biological target: T8, JUNB;CEBPG (Homo sapiens;Homo sapiens, UniProt P17275;P53567 259-332;52-130, |)
# T8 sequence 1: T7 sequence 1
# T8 sequence 2: T1 sequence 1
# [17] = biological target: JUNB;JUN (Homo sapiens;Homo sapiens, UniProt P17275;P05412 259-332;243-316, |)
# Sequence of JUNB;JUN (P05412 other isoform, or with tags, fused parts or gaps |): as the sequence (P05412 other isoform, or with tags, fused parts or gaps |) above
# [18] = biological target: JUNB;ATF4 (Homo sapiens;Homo sapiens, UniProt P17275;P18848 259-332;269-346, |)
# Sequence of JUNB;ATF4 (P18848 other isoform, or with tags, fused parts or gaps |): as the sequence (P18848 other isoform, or with tags, fused parts or gaps |) above
# [19] = biological target: T9, JUNB;BATF3 (Homo sapiens;Homo sapiens, UniProt P17275;Q9NR55 259-332;26-99, |)
# T9 sequence 1: T7 sequence 1
# T9 sequence 2: T2 sequence 1
# [20] = biological target: T10, JUNB;ATF2 (Homo sapiens;Homo sapiens, UniProt P17275;P15336 259-332;343-417, |)
# T10 sequence 1: T7 sequence 1
# T10 sequence 2: T4 sequence 1
Sequence,binding signal [1],binding signal [2],binding signal [3],binding signal [4],binding signal [5],binding signal [6],binding signal [7],binding signal [8],binding signal [9],binding signal [10],binding signal [11],binding signal [12],binding signal [13],binding signal [14],binding signal [15],binding signal [16],binding signal [17],binding signal [18],binding signal [19],binding signal [20]
ATGACGTCAT,0.508 relative CSI intensity (max = 1),0.00362 relative CSI intensity (max = 1),0.015 relative CSI intensity (max = 1),0.367 relative CSI intensity (max = 1),1 relative CSI intensity (max = 1),0.465 relative CSI intensity (max = 1),0.584 relative CSI intensity (max = 1),1 relative CSI intensity (max = 1),0.146 relative CSI intensity (max = 1),0.748 relative CSI intensity (max = 1),0.904 relative CSI intensity (max = 1),1 relative CSI intensity (max = 1),0.222 relative CSI intensity (max = 1),0.0564 relative CSI intensity (max = 1),1 relative CSI intensity (max = 1),0.0649 relative CSI intensity (max = 1),0.769 relative CSI intensity (max = 1),1 relative CSI intensity (max = 1),1 relative CSI intensity (max = 1),1 relative CSI intensity (max = 1)
ATGACGCAAT,0.92 relative CSI intensity (max = 1),0.307 relative CSI intensity (max = 1),0.292 relative CSI intensity (max = 1),0.267 relative CSI intensity (max = 1),0.0387 relative CSI intensity (max = 1),1 relative CSI intensity (max = 1),0.929 relative CSI intensity (max = 1),–,0.00445 relative CSI intensity (max = 1),0.00858 relative CSI intensity (max = 1),0.00125 relative CSI intensity (max = 1),0.0881 relative CSI intensity (max = 1),0.00105 relative CSI intensity (max = 1),0.0702 relative CSI intensity (max = 1),0.0139 relative CSI intensity (max = 1),0.308 relative CSI intensity (max = 1),0.0103 relative CSI intensity (max = 1),0.0028 relative CSI intensity (max = 1),0.026 relative CSI intensity (max = 1),0.00356 relative CSI intensity (max = 1)
ATGACGGAAT,0.0215 relative CSI intensity (max = 1),–,–,0.0994 relative CSI intensity (max = 1),0.0116 relative CSI intensity (max = 1),0.0162 relative CSI intensity (max = 1),0.133 relative CSI intensity (max = 1),–,0.00122 relative CSI intensity (max = 1),0.00174 relative CSI intensity (max = 1),–,0.0134 relative CSI intensity (max = 1),–,–,0.00128 relative CSI intensity (max = 1),0.00175 relative CSI intensity (max = 1),0.0196 relative CSI intensity (max = 1),–,0.00175 relative CSI intensity (max = 1),–
